Laboratory results from PubChem BioAssay.
Active and inactive are the calls of the source. Unless noted, the rule behind the calls is not given here.

Tests used:
[1] = resazurin metabolic signal in HepG2 cells – cell-based, resazurin fluorescence, 24 h, PK04 Diversity Set, profiling panel (AID 1172); conditions: HepG2 viability, higher = more signal; note: test concentration not given here
[2] = budding yeast growth changes without added modifier – OD600, strain BY4716, 24 h, basal condition, primary screen (AID 1173); conditions: S. cerevisiae BY4716 growth, OD600, 24 h; higher = more signal, called active from +8 up or from −8 down
[3] = viability profiling in MM1S myeloma cells – cell-based, resazurin fluorescence, basal, 24 h, PK04 Diversity Set, profiling panel (AID 1174); conditions: higher = more signal, called active from +8 up or from −8 down;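 note: MM1S multiple myeloma cell line; test concentration not given here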
[4] = biological target: Dihydroorotate dehydrogenase (quinone), mitochondrial (Plasmodium falciparum (isolate 3D7)) (UniProt Q08210); experiment: inhibition of P. falciparum DHODH – biochemical, C-terminal His tag, absorbance 600 nm, primary screen (AID 1175); conditions: PfDHODH enzyme, DCIP absorbance 600 nm; higher = more signal, called active from +8 up or from −8 down;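 note: recombinant parasite enzyme with a five histidine tag at its C terminus; test concentration not given here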
Sequence of Dihydroorotate dehydrogenase (quinone), mitochondrial (Plasmodium falciparum (isolate 3D7)) (Q08210 whole entry, looked up): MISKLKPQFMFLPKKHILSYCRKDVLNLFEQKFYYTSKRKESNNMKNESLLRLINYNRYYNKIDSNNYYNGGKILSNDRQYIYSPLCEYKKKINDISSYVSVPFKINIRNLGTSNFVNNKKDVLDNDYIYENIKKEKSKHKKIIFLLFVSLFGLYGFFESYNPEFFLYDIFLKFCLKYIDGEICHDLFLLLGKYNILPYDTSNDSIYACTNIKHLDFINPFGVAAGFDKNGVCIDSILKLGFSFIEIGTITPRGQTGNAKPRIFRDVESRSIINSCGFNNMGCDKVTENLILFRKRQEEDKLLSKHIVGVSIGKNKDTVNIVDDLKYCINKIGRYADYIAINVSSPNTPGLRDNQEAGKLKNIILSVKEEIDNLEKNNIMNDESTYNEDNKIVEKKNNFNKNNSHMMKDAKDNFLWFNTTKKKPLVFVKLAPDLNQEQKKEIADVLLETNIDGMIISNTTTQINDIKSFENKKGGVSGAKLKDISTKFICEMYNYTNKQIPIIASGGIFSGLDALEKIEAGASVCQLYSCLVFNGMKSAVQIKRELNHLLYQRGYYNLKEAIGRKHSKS

[5] = inhibition of PAO1 biofilm formation – strain PAO1, LB-PBS medium, absorbance 600 nm, primary screen (AID 1176); note: test concentration not given here; conditions: P. aeruginosa PAO1 growth/biofilm, A600, 12 h; higher = more signal
[6] = growth modulation of vineyard yeast isolate – strain RM11-1a, OD600, basal, 24 h, primary screen (AID 1177);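 note: cultures grown under basal conditions with no added stressor; test concentration not given here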; conditions: S. cerevisiae RM11-1a growth, OD600, 24 h; higher = more signal, called active from +8 up or from −8 down
[7] = growth of efflux-deficient E. coli DRC39 – strain DRC39, OD650, 24 h, E. coli filamentation inducers, primary screen (AID 1178);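 note: growth measured as culture turbidity by optical density at 650 nm; test concentration not given here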; conditions: E. coli DRC39 acrAB, higher = more signal, called active from +8 up or from −8 down
[8] = growth of efflux-deficient E. coli DRC39 – strain DRC39, OD650, 48 h, E. coli filamentation inducers, primary screen (AID 1179);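 note: screen aims at cell division blockers that make cells filament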; conditions: E. coli DRC39 delta-acrAB growth, higher = more signal, called active from +8 up or from −8 down
[9] = viability profiling in RPMI8226 myeloma cells – cell-based, resazurin fluorescence, basal, 24 h, PK04 Diversity Set, profiling panel (AID 1180); conditions: higher = more signal;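 note: RPMI8826 multiple myeloma cell line at 5000 cells per well; test concentration not given here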
[10] = biological target: E3 ubiquitin-protein ligase XIAP (Homo sapiens) (UniProt P98170); experiment: small molecules binding XIAP protein – biophysical, small-molecule microarray, fluorescence 635 nm, primary screen (AID 1181); conditions: higher = more signal;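 note: score merges 667 nm emission and signal to noise over triplicate slides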
Sequence of E3 ubiquitin-protein ligase XIAP (Homo sapiens) (P98170 whole entry, looked up): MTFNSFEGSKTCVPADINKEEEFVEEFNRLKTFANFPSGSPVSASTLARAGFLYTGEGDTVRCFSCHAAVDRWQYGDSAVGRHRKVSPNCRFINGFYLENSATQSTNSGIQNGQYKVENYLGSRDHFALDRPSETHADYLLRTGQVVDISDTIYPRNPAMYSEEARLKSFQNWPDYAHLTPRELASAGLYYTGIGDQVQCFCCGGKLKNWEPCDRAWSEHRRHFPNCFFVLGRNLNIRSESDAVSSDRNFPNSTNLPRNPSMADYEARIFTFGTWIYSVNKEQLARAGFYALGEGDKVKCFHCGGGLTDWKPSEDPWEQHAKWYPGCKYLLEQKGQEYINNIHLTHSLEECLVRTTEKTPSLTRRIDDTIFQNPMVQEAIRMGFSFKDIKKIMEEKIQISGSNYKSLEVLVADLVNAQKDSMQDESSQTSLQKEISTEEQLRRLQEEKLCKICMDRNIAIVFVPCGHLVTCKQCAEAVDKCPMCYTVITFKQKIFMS

| Compound | z-score [1] | z-score [2] | z-score [3] | composite z-score [4] | z-score [5] | z-score [6] | z-score [7] | z-score [8] | z-score [9] | composite z-score [10] |
| --- | --- | --- | --- | --- | --- | --- | --- | --- | --- | --- |
| CCOC(=O)CCN1C(=O)[C@H]2[C@H]3[C@H](O)[C@H](O)CC(=NO[C@@H]4O[C@H](CO)[C@@H](O)[C@H](O)[C@H]4O)[C@@H]3CC[C@H]2C1=O | -0.901 | -1.4 (inactive) | -0.481 (inactive) | -0.451 (inactive) | 0.48 (inactive) | -0.445 (inactive) | 0.225 (inactive) | 0.79 (inactive) | -0.634 | -0.0125 |
| CC1(C)O[C@H]2OC([C@H](O)CON3C(=O)c4ccccc4C3=O)[C@H](O)[C@H]2O1 (stereo not given in full) | 0.109 | 0.457 (inactive) | -0.409 (inactive) | -0.559 (inactive) | -0.151 (inactive) | -0.854 (inactive) | 0.345 (inactive) | 0.209 (inactive) | 0.0738 | -0.261 |
| CO[C@H]1COC(=O)[C@H](C)COC(=O)[C@H](C)NC(=O)CC=C[C@H]1C | 0.377 | -1.32 (inactive) | 1.13 (inactive) | 0.0315 (inactive) | -0.826 (inactive) | -0.419 (inactive) | 0.91 (inactive) | -0.193 (inactive) | 1.03 | -0.0525 |
| O=C1CCCC=C1C(O)COCc1ccccc1 (stereo not given) | -0.178 | -0.971 (inactive) | -0.155 (inactive) | 0.438 (inactive) | 0.402 (inactive) | 0.902 (inactive) | -0.227 (inactive) | -0.477 (inactive) | 0.13 | -0.02 |
| CC(=O)OC[C@H]1O[C@@H](ON=C(C)C)[C@H](OC(C)=O)[C@@H](OC(C)=O)[C@@H]1OC(C)=O | 0.199 | 0.515 (inactive) | -0.0437 (inactive) | -0.696 (inactive) | 0.569 (inactive) | 0.0958 (inactive) | -0.308 (inactive) | -2.31 (inactive) | -0.0678 | 0.0478 |
| CCCNC(=O)OC[C@H]1O[C@H](CCON=C2C[C@@H](O)[C@@H](O)[C@@H]3[C@@H]4C(=O)N(CC)C(=O)[C@@H]4CC[C@@H]23)C=C[C@@H]1Oc1ccc(OC)cc1 | -0.57 | 0.0913 (inactive) | -0.791 (inactive) | -0.384 (inactive) | 0.429 (inactive) | -0.32 (inactive) | 0.74 (inactive) | 0.658 (inactive) | -1.02 | -0.281 |
